Experimental data taken from PubChem BioAssay AID1159580 (chemical genetic matrix, 2015).
Hit rate of the full screen: of about 5,500 compounds, about 2,000 (36%) were called active. Another 18% or so got no clear call; they are omitted. No stated cut-off is given here; in the data, active means normalized growth mostly below about 0.91 (no sharp cut-off); inconclusive means no clear call, values can overlap the other calls; inactive means mostly above about 0.92. This is one part of the list.

Experiment: chemical genetic growth profiling, strain panel (AID 1159580);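 further: tested at 20 µM; growth read once vehicle control cultures reached saturation at 30 °C; 1 = growth at the plate median or of vehicle wells; lower values mean less growth of the strain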
Details: S. cerevisiae deletion strains, growth OD
[1] = locus YDL101C, strain DUN1, hits give low values
[2] = locus YGR078C, strain PAC10, hits give low values
[3] = locus YHR030C, strain SLT2, hits give low values
[4] = locus YJR075W, strain HOC1, hits give low values
[5] = locus YMR263W, strain SAP30, hits give low values
[6] = locus YMR307W, strain GAS1, hits give low values
[7] = locus YNL153C, strain GIM3, hits give low values
[8] = locus YNL322C, strain KRE1, hits give low values
[9] = locus YPL241C, strain CIN2, hits give low values
[10] = locus YAR019C, strain CDC15, hits give low values
[11] = locus YBL105C, strain PKC1, hits give low values
[12] = locus YBR135W, strain CKS1, hits give low values
[13] = locus YBR136W, strain MEC1, hits give low values
[14] = locus YBR160W, strain CDC28, hits give low values
[15] = locus YDL017W, strain CDC7, hits give low values
[16] = locus YDL028C, strain MPS1, hits give low values
[17] = locus YDL108W, strain KIN28, hits give low values
[18] = locus YDL132W, strain cdc53, hits give low values
[19] = locus YDL214C, strain PRR2, hits give low values
[20] = locus YDR052C, strain DBF4, hits give low values
[21] = locus YDR054C, strain cdc34, hits give low values
[22] = locus YDR226W, strain ADK1, hits give low values
[23] = locus YDR477W, strain SNF1, hits give low values
[24] = locus YER123W, strain YCK3, hits give low values
[25] = locus YER133W, strain GLC7, hits give low values
[26] = locus YFL009W, strain cdc4, hits give low values
[27] = locus YFL029C, strain CAK1, hits give low values
[28] = locus YFR003C, strain YPI1, hits give low values
[29] = locus YFR019W, strain FAB1, hits give low values
[30] = locus YFR028C, strain CDC14, hits give low values
[31] = locus YGR040W, strain KSS1, hits give low values
[32] = locus YGR052W, strain FMP48, hits give low values
[33] = locus YGR092W, strain DBF2, hits give low values
[34] = locus YHR079C, strain IRE1, hits give low values
[35] = locus YHR082C, strain KSP1, hits give low values
[36] = locus YHR205W, strain SCH9, hits give low values
[37] = locus YIL147C, strain SLN1, hits give low values
[38] = locus YJL095W, strain BCK1, hits give low values
[39] = locus YJL128C, strain PBS2, hits give low values
[40] = locus YJL157C, strain FAR1, hits give low values
[41] = locus YJR016C, strain ILV3, hits give low values
[42] = locus YJR066W, strain TOR1 (second series), hits give low values
[43] = locus YJR066W, strain TOR1, hits give low values
[44] = locus YKL048C, strain ELM1, hits give low values
[45] = locus YKL067W, strain YNK1, hits give low values
[46] = locus YKL101W, strain HSL1, hits give low values
[47] = locus YKL193C, strain SDS22, hits give low values
[48] = locus YKL203C, strain TOR2, hits give low values
[49] = locus YLR113W, strain HOG1, hits give low values
[50] = locus YLR133W, strain CKI1, hits give low values
[51] = locus YLR403W, strain SFP1, hits give low values
[52] = locus YML070W, strain DAK1, hits give low values
[53] = locus YMR001C, strain CDC5, hits give low values
[54] = locus YMR205C, strain PFK2 (second series), hits give low values
[55] = locus YMR277W, strain FCP1, hits give low values
[56] = locus YNL006W, strain LST8, hits give low values
[57] = locus YNL020C, strain ARK1, hits give low values
[58] = locus YNL161W, strain CBK1, hits give low values
[59] = locus YNL183C, strain NPR1, hits give low values
[60] = locus YNL207W, strain RIO2, hits give low values
[61] = locus YNL222W, strain SSU72, hits give low values
[62] = locus YNL307C, strain MCK1 (second series), hits give low values
[63] = locus YOL078W, strain AVO1, hits give low values
[64] = locus YOL136C, strain PFK27, hits give low values
[65] = locus YOR061W, strain CKA2, hits give low values
[66] = locus YOR119C, strain RIO1, hits give low values
[67] = locus YOR231W, strain MKK1, hits give low values
[68] = locus YOR329C, strain SCD5, hits give low values
[69] = locus YPL031C, strain PHO85, hits give low values
[70] = locus YPL153C, strain RAD53, hits give low values
[71] = locus YPL204W, strain HRR25, hits give low values
[72] = locus YPL209C, strain IPL1, hits give low values
[73] = locus YPL256C, strain CLN2, hits give low values
[74] = locus YPR025C, strain CCL1, hits give low values
[75] = locus YPR106W, strain ISR1, hits give low values
[76] = locus YPR111W, strain DBF20, hits give low values
[77] = strain NNK1, hits give low values
[78] = strain TSCII, hits give low values
[79] = locus YAL040C, strain CLN3, hits give low values
[80] = locus YCL061C, strain MRC1 (second series), hits give low values
[81] = locus YDR363W, strain ESC2, hits give low values
[82] = locus YER002W, strain NOP16, hits give low values
[83] = locus YNL175C, strain NOP13, hits give low values
[84] = locus YNL197C, strain WHI3, hits give low values
[85] = locus YNL224C, strain SQS1, hits give low values
[86] = locus YOR083W, strain WHI5 (second series), hits give low values

Measured: normalized growth

ON=C(c1cccs1)c1cccs1
active: [3] 0.383 | locus YLR039C, strain RIC1, hits give low values 0.62 | locus YLR085C, strain ARP6, hits give low values 0.673 | locus YLR262C, strain YPT6, hits give low values 0.657 | [6] 0.657 | [8] 0.924 | locus YPR135W, strain CTF4, hits give low values 0.637
inactive: locus YAL013W, strain DEP1, hits give low values 0.947 | locus YBR229C, strain ROT2, hits give low values 0.94 | [1] 0.94 | locus YDL134C, strain PPH21, hits give low values 0.989 | locus YDR150W, strain NUM1, hits give low values 0.921 | locus YEL061C, strain CIN8, hits give low values 0.947 | [2] 0.928 | locus YHR087W, strain rtc3, hits give low values 0.965 | locus YJR043C, strain POL32, hits give low values 0.944 | [4] 0.927 | locus YLR058C, strain SHM2 (second series), hits give low values 0.959 | locus YML094W, strain GIM5, hits give low values 0.903 | locus YMR219W, strain ESC1, hits give low values 0.963 | [5] 0.957 | locus YNL128W, strain TEP1, hits give low values 1 | [7] 0.958 | locus YNL298W, strain CLA4 (second series), hits give low values 0.893 | locus YNR030W, strain Alg12, hits give low values 0.895 | locus YOL006C, strain TOP1, hits give low values 0.896 | locus YPL055C, strain LGE1, hits give low values 0.941 | [9] 0.876

O=C(Nc1ccccc1)Nc1ccc(Cl)cc1[N+](=O)[O-]
inactive: [10] 0.977 | [11] 0.973 | [12] 0.976 | [13] 0.977 | [14] 0.964 | [15] 0.975 | [16] 0.974 | [1] 0.987 | [17] 0.988 | [18] 0.962 | [19] 0.917 | [20] 0.968 | [21] 0.97 | [22] 0.968 | [23] 0.947 | [24] 0.92 | [25] 0.959 | [26] 0.961 | [27] 0.977 | [28] 0.989 | [29] 0.933 | [30] 0.974 | [31] 0.938 | [32] 1.01 | [33] 0.932 | [34] 0.872 | [35] 0.926 | [36] 0.874 | [37] 0.972 | [38] 0.847 | [39] 0.958 | [40] 0.946 | [41] 0.972 | [42] 0.928 | [43] 0.903 | [44] 0.925 | [45] 0.93 | [46] 0.921 | [47] 0.968 | [48] 0.976 | [49] 0.888 | [50] 0.92 | [51] 0.944 | [52] 0.909 | [53] 0.977 | [54] 0.941 | [55] 0.974 | [56] 0.976 | [57] 0.909 | [58] 0.976 | [59] 0.906 | [60] 0.96 | [61] 0.985 | [62] 0.916 | [63] 0.97 | [64] 0.892 | [65] 0.956 | [66] 1.01 | [67] 0.835 | [68] 0.978 | [69] 0.948 | [70] 0.942 | [71] 0.925 | [72] 0.975 | [74] 0.979 | [75] 0.975 | [76] 0.963 | [77] 0.952 | [78] 0.965
active: [3] 0.721 | [73] 0.809

O=C1NC(=O)C(c2ccccc2[N+](=O)[O-])=C1Nc1ccc(O)c(Cl)c1
inactive: [79] 0.951 | [80] 0.974 | [81] 0.964 | [82] 0.98 | [4] 1 | [5] 0.99 | [6] 1.04 | [7] 0.971 | [83] 0.953 | [84] 0.981 | [85] 0.996 | [86] 0.943 | [9] 0.982

O=C(Nc1ccccc1)c1cc([N+](=O)[O-])ccc1Cl
inactive: [79] 1.07 | [80] 0.989 | [81] 0.967 | [82] 0.972 | [2] 0.974 | locus YGR229C, strain SMI1, hits give low values 0.996 | [83] 0.996 | [84] 0.969 | [85] 0.976 | [8] 0.999 | [86] 0.958 | [9] 1

O=[N+]([O-])c1cc(Cl)cc([N+](=O)[O-])c1Nc1ccccc1
inactive: [10] 0.924 | [11] 0.927 | [12] 0.916 | [13] 0.923 | [14] 0.918 | [15] 0.937 | [16] 0.925 | [1] 0.919 | [17] 0.935 | [18] 0.91 | [19] 0.986 | [20] 0.94 | [21] 0.893 | [22] 0.934 | [23] 0.949 | [24] 0.975 | [25] 0.977 | [26] 0.917 | [27] 0.929 | [28] 0.938 | [29] 0.963 | [30] 0.942 | [31] 0.963 | [32] 1.1 | [33] 0.89 | [34] 0.976 | [35] 0.997 | [36] 0.965 | [37] 0.933 | [38] 0.921 | [39] 0.916 | [40] 0.957 | [41] 0.936 | [42] 0.946 | [43] 0.969 | [44] 0.93 | [45] 0.982 | [46] 0.96 | [47] 0.932 | [48] 0.989 | [49] 0.923 | [50] 0.954 | [51] 0.992 | [52] 0.987 | [53] 0.929 | [54] 0.998 | [55] 0.936 | [56] 0.926 | [57] 0.928 | [58] 0.92 | [59] 0.992 | [60] 0.935 | [61] 0.936 | [62] 0.943 | [63] 0.922 | [64] 0.981 | [65] 0.968 | [66] 1.03 | [67] 0.962 | [68] 0.926 | [69] 0.948 | [70] 0.965 | [71] 0.946 | [72] 0.933 | [73] 0.972 | [74] 0.922 | [75] 0.949 | [76] 0.934 | [77] 0.954 | [78] 0.915
active: [3] 0.824
